Data reported in PubChem BioAssay.

Assay: caspase-8 TRAIL sensitization, hit retest, confirmation, cell-based, NB7+caspase-8, with/without TRAIL, luminescence panel (AID 651596)
Conditions: NB7 neuroblastoma + caspase-8, without TRAIL, luminescence viability, without TRAIL, mean of runs, at 10 µM
For `Clc1ccc(-c2nc3n(n2)Cc2ccccc2-3)cc1`, the activity was 76.6%. In the case of `CC1CCc2nc(NC(=O)c3ccco3)sc2C1` (stereo not given), the activity is reported as 89%. `COC(=O)c1c(NC(=O)c2nc3ccccc3s2)sc2c1CC(C)(C)NC2(C)C` gave an activity of 98.3%. `COc1ccc(-c2cc(C(=O)N3CCCC3)no2)cc1` gave an activity of 59.8%. `Cc1cccc(NC(=S)NC(=O)c2ccc(-c3ccccc3)cc2)n1` showed an activity of 55.3%. Compound `Clc1ccccc1CSc1nc2ccncc2[nH]1` has an activity of 79.3%. `CCN(CC)c1ccc(/C=N/NC(=O)c2ccccn2)cc1` gave an activity of 45.4%. In the case of `C[C@@H](NC(=O)c1ncn2c1c(=O)[nH]c1ccc(Br)cc12)c1ccccc1`, the activity is reported as 13%. `CCCn1c(C)cc(C(=O)COC(=O)c2cc(=O)[nH]c3ccccc23)c1C` gave an activity of 59.1%. For `Cc1ccc(C2=NN(C(=O)CCl)C(c3ccco3)C2)o1` (stereo not given), the activity was 98.2%. For `O=C(/C=C/c1ccco1)Nc1scc(-c2ccccc2)c1C(=O)O`, the activity was 39.8%. In the case of `COc1ccccc1N1CCN(C2=Nc3cccc4cccc2c34)CC1`, the activity is reported as 58.2%. `O=c1c2c(-c3ccccc3)csc2nc2c3ccccc3c(NCCN3CCOCC3)nn12` showed an activity of 90.1%. Work on `Cc1ccc(NC(=O)c2nc(S(=O)(=O)Cc3ccccc3)ncc2Cl)cc1` yielded an activity of 96.1%. With `COc1cc2nc(CN(C)Cc3ccc(C(C)(C)C)cc3)[nH]c(=O)c2cc1OC` the activity was 68%. Work on `COc1ccc(NC(=O)c2cccc3c2C(=O)c2ccc(-c4ccc(F)cc4OCc4ccccc4)cc2S3(=O)=O)cc1` yielded an activity of 31.4%. Work on `O=C(N/N=C/c1cc(O)ccc1[N+](=O)[O-])c1ccc2c(c1)OCCO2` yielded an activity of 87.7%. With `COc1ccc(C(=O)Nc2ccccc2C(=O)N/N=C/c2ccccn2)cc1OC` the activity was 59.5%. `Cc1occc1C(=O)O/N=C(\N)c1ccc(Cl)cc1` showed an activity of 84.7%. For `Cc1ccc(N(NC(=O)C(O)(c2ccccc2)c2ccccc2)C(=O)CCl)cc1`, the activity was 97.6%. `COc1ccc2nc(Nc3ccccc3)sc2c1` showed an activity of 38.6%. `Cc1cc(NC(=O)c2cc3n(n2)C(C(F)(F)F)CC(c2ccco2)N3)no1` (stereo not given) showed an activity of -14.8%. With `CCCC(=O)Nc1ccc(-c2csc(N/N=C\c3ccncc3)n2)cc1` the activity was 65.6%. Compound `COc1cc(/C=C(/C#N)c2nc3ccccc3[nH]2)ccc1OCC(=O)Nc1ccccc1C` has an activity of 97.8%. Compound `Cc1ccc(CSc2nnc(-c3cccnc3)o2)cc1` has an activity of 45.6%. Work on `CCOC(=O)c1ccc(N=c2sc(C(=O)OC)cc(=O)n2-c2ccc(C(=O)OCC)cc2)cc1` yielded an activity of 37.6%. In the case of `CCN1CCN(Cc2ccc(NC(=O)c3cc(NC(=O)c4cncc(-c5ccc(C#N)cc5)c4)cc(OC)c3)cc2C(F)(F)F)CC1`, the activity is reported as 98.7%. Compound `Nc1nc(N)c(-c2cccc(C(F)(F)F)c2)c(Cc2cccc(C(F)(F)F)c2)n1` has an activity of 80.7%. Compound `CCc1ccc(OCc2nc(-c3ccccn3)no2)c(Br)c1` has an activity of 46.4%. Work on `Cn1c(N)c(C(=O)COC(=O)c2cc(S(=O)(=O)N3CCOCC3)ccc2F)c(=O)n(C)c1=O` yielded an activity of 93.8%. With `Clc1nc2ccccc2cc1/C=N/Nc1nc2ccccc2[nH]1` the activity was 81.5%. `O=C(c1ccncc1)N(Cc1cc2ccccc2[nH]c1=O)C1CCCCC1` showed an activity of 78.4%. For `Cc1ccccc1-n1nnnc1Sc1nnnn1-c1ccccc1`, the activity was 91.3%. `Cc1nc(-c2ccc(C(=O)Nc3ccccc3F)cc2)cs1` showed an activity of 84.3%. For `O=C(CCl)Nc1ncc(S(=O)(=O)c2ccc([N+](=O)[O-])cc2)s1`, the activity was 92.3%. `COc1ccccc1-c1nc(-c2ccccn2)no1` gave an activity of 72.7%. With `Cn1c2c(c(=O)n(C)c1=O)C(C(F)(F)F)(C(F)(F)F)N=C(c1ccc(Cl)cc1)N2` the activity was 52.3%. `Cc1ccc(-c2cn3cc([N+](=O)[O-])ccc3n2)cc1` gave an activity of 41.5%. For `Cc1ccc(C(=O)Nc2ccc3ccccc3n2)cc1`, the activity was 58.2%. In the case of `CCOc1ccc(C(=O)Nc2cc(C)c3c(=O)oc4ccccc4c3n2)cc1`, the activity is reported as 62.1%.
